Test [1] has as its target Lysosomal acid glucosylceramidase (Homo sapiens) (UniProt P04062). As to the kind of experiment: Glucocerebrosidase-p2 (AID 348; in the data active = potency below about 10 µM; also: potency is read from the fitted curve at half-maximal effect). Conditions: purified GBA, blue fluorogenic substrate, 40 min. In short, it runs like this:
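Normal human glucocerebrosidase (0.2 nM) with blue fluorogenic substrate (80 uM final) in citrate/phosphate pH 5.9 with 10mM sodium taurocholate, 0.01% tween-20; 40 min RT, NaOH/glycine stop; fluorescence Ex 365/Em 440; AC50 from a titration from 0.6 nM upwards.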

Test [2] is described as follows: AP1 Signaling Pathway (AID 357). Also: % is scaled to controls: 0 for no effect and ±100 for the full control effect. To be noted: ME-180 AP-1-bla reporter, EGF-induced, beta-lactamase ratio, 5 h; at 7.69 µM (top of the series) unless noted. In short, it runs like this: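 First, ME-180 AP-1-bla cells were cultured overnight at 37 °C in low-serum Opti-MEM. Next, titrated compounds with EC50 EGF were incubated 5 hours. Finally, CCF4 was added for 2.5 hours and the 460/530 nm ratio recorded.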

Test [3] addresses Cytochrome P450 1A2 (Homo sapiens) (UniProt P05177). Kind of test: p450-cyp1a2 (AID 410; calls by dose curve; also: potency is read from the fitted curve at half-maximal effect;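 as to activity change, negative = inhibition: -100% = full effect of reference inhibitor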). Conditions: recombinant CYP1A2, luciferin-ME demethylation, luminescence; series mostly up to 11.4 µM. In short, it runs like this:
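20nM CYP1A2, 100uM Luciferin-ME (=Km), 100mM KPO4; cpd 10 min RT; +NADPH regen, 60 min RT; stop/detect 20 min; luminescence. Normalized to furafylline 57 uM = full inhibition.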

Test [4] in a line: NFAT Signaling Pathway (AID 444).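 Also: carbachol stimulus at about its EC50 of 1 µM final; % is scaled to controls: 0 for no effect and ±100 for the full control effect.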 Conditions: Jurkat NFAT-bla M1, carbachol, beta-lactamase ratio, 5 h; at 7.69 µM (top of the series) unless noted. In short, it runs like this:
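Jurkat cells with NFAT-driven β-lactamase reporter and co-expressed M1 receptor, stimulated with carbachol (final 1 uM, ~EC50), compound titration, 5 h at 37 °C. CCF4 loaded 1 h at RT; 460/530 nm ratio gave %activity and AC50.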

The nature of test [5]: Stat Signaling Pathway (AID 446).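 Also: ME-180 cervical cancer cells given 40 pM IL-6 alongside compound; SIE-controlled beta-lactamase reporter measured as 460/530 nm FRET emission ratio; % is scaled to controls: 0 for no effect and ±100 for the full control effect.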 To be noted: ME-180 (cervical carcinoma) SIE beta-lactamase reporter, IL-6 stimulated, 5 h; at 7.69 µM (top of the series) unless noted. In short, it runs like this: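 Compound effects on IL-6-induced STAT reporter activity were measured in ME-180 cells. After overnight culture, cells were co-treated with 40 pM IL-6 for 5 hrs before beta-lactamase substrate loading at room temperature.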

Test [6] deals with Glucocorticoid receptor (Homo sapiens) (UniProt P04150). Kind of test: GR-GFP Redistribution (AID 450;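 active = compounds whose dose series gives a full or clear partial fitted curve of increased nuclear translocation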; also: potency is read from the fitted curve at half-maximal effect). To be noted: U2OS GR-GFP nuclear translocation, laser cytometry, 2 h.
The target is the same in test [7]. As to the kind of experiment: GR-EFC Redistribution (AID 451; calls by dose curve; also: potency is read from the fitted curve at half-maximal effect). To be noted: CHO-K1 GR-EFC translocation, beta-gal luminescence, 2 h. In short, it runs like this: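 CHO-K1 cells expressing nuclear EA and GR-ED fragments of b-gal; compounds titrated up to 46 uM final, 2 h at 37 C. GR nuclear translocation read as complemented b-gal luminescence after 1 h RT detection.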

Test [8] has as its target Mitogen-activated protein kinase 10 (Mus musculus) (UniProt Q61831). Kind of test: JNK3 AlphaScreen Assay (AID 530).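 Also: kinase came from lysate of stimulated human HepG2 cells; signal reports phosphorylation of biotinylated GST-cJun 1-79 at Ser73 with 10 µM ATP; % is scaled to controls: 0 for no effect and ±100 for the full control effect.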 Conditions: JNK3 lysate, c-Jun phosphorylation; series mostly up to 11.4 µM. In short, it runs like this: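 HepG2 lysate (IL-1b/TNFa pre-activated) + biotin-GST-cJun 1-79 + anti-pSer73 cJun; cpd titration, 15 min RT; ATP 10 uM start; Tris pH 7.6, MgCl2, DTT, vanadate; beads in EDTA buffer; AlphaScreen.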
(In Alpha technology, singlet oxygen from a donor bead excites a nearby acceptor bead.)

The target of test [9] is 3',5'-cyclic-AMP phosphodiesterase 4B (Homo sapiens) (UniProt Q07343). Kind of test: qHTS Assay for Inhibitors of PDE-IV (AID 607; active = well fitted activation curve with a large enough effect in the main read-out, with a control signal flat, not every such curve was filed as active; also: % of control where 0% means no effect). Conditions: HEK293 ACTOne CNG channel cells, membrane potential fluorescence; series mostly up to 22.9 µM. In short, it runs like this:
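ACTOne HEK293 cells carry a modified cAMP-gated CNG channel and express endogenous PDE4; plated 1000 cells/well, compounds up to 22.9 uM final. Membrane-potential dye fluorescence (ex 535/em 590) was read; parental cells received 10 uM forskolin + 100 uM RO 20-1724.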
Background: In qHTS, concentration-response curves come from the screen itself.

Drawing on PubChem BioAssay (NCATS), this text covers Potency, activity change, negative = inhibition and activity, negative = inhibition for 15 compounds.

Structures are written as SMILES. Unmarked numbers belong to inactive results. Records with an inconclusive call do not appear. Active and inactive are the calls of the source. Unless noted, calls follow the shape of the dose curve; as a rule, active = well fitted curve in either direction with a large enough effect (not every such curve was filed as active); inconclusive = small, poorly fitted or top-dose-only effect, or another doubt; inactive = flat fitted curve, though single readings scatter.

Glucocorticoid receptor (Homo sapiens), sequence (P04150 whole entry, looked up, the tested form may be a part): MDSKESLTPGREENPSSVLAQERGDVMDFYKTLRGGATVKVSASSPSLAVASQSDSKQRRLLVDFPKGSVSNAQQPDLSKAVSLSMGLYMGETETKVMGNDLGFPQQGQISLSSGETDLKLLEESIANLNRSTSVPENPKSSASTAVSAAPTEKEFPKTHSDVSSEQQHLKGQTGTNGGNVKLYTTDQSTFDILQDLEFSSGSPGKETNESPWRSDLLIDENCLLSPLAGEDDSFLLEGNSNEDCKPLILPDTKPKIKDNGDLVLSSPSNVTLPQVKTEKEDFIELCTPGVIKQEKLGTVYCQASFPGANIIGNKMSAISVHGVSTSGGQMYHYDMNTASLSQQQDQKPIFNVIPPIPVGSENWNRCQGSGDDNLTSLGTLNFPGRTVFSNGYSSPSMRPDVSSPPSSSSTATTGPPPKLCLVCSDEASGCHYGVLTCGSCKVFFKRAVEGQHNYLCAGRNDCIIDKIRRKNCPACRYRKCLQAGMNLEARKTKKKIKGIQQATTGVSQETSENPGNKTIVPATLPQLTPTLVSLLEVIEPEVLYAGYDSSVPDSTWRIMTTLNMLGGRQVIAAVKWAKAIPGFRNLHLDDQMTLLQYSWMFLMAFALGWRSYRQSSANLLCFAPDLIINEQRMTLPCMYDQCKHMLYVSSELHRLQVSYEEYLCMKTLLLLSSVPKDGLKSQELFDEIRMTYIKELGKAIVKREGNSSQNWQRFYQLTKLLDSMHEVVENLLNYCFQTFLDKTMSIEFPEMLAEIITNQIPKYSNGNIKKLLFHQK
Lysosomal acid glucosylceramidase (Homo sapiens), sequence (P04062 whole entry, looked up): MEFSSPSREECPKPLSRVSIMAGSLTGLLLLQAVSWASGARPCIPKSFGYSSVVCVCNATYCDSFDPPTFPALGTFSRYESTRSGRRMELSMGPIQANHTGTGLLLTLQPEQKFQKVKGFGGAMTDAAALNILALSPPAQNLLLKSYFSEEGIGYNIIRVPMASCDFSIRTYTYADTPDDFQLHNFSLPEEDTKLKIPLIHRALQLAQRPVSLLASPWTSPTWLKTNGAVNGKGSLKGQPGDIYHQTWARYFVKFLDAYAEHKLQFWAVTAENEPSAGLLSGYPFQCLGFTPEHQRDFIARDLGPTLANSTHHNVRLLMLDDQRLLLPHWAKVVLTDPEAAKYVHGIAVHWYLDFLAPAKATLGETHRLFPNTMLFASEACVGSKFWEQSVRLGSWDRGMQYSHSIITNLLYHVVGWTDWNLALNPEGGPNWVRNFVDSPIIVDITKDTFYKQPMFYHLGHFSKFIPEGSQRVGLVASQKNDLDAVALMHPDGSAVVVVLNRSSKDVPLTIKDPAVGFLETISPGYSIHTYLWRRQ
Cytochrome P450 1A2 (Homo sapiens), sequence (P05177 whole entry, looked up): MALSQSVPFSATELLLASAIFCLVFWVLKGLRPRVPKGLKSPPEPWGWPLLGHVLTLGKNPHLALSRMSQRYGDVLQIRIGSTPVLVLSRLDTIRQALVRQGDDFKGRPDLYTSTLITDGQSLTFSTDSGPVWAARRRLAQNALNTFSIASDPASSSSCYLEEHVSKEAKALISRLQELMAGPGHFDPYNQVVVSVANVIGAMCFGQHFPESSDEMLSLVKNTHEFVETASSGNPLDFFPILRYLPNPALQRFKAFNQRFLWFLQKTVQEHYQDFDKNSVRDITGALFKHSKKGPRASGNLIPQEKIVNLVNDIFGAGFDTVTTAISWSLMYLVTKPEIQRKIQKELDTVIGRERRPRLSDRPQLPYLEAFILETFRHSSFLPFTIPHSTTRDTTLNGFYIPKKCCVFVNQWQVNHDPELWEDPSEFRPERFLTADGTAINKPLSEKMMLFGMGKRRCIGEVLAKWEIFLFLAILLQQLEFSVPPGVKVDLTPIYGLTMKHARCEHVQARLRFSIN
3',5'-cyclic-AMP phosphodiesterase 4B (Homo sapiens), sequence (Q07343 whole entry, looked up): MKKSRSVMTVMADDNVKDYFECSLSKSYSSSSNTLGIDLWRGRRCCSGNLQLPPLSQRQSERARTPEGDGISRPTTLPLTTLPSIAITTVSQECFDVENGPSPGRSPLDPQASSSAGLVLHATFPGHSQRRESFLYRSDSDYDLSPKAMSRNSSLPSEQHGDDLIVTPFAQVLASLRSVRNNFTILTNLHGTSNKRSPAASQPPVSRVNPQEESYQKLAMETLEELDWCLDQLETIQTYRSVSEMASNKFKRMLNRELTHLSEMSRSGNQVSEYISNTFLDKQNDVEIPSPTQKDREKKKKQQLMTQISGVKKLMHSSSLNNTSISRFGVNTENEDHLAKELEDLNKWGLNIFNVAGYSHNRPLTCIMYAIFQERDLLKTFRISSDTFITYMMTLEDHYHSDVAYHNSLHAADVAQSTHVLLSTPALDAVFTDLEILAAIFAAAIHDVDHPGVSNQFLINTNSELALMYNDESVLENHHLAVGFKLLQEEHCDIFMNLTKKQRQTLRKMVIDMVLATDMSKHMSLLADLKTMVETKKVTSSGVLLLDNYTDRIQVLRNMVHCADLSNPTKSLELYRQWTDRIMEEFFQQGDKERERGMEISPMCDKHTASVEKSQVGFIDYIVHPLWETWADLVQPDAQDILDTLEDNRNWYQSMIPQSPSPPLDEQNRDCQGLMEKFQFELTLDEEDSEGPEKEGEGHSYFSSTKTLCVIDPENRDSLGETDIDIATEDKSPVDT

For the compound `CN(C)CCNS(=O)(=O)N(C)C`, the figures for the Potency in test [1], in test [6] and in test [7] were over 11.4 µM, over 46 µM and over 9.22 µM, respectively. The figures for the activity change, negative = inhibition in test [2] and in test [4] were -0.375% and 3.58%, respectively. Moreover, the Potency entry in test [3], in test [8] and in test [9] was “inactive” in each case. Also, the activity, negative = inhibition in test [5] was 4.72%.

Take `C[C@H](Br)C(=O)c1ccc2cc(Br)c3ccccc3c2c1`: the Potency is over 11.4 µM in [1], 0.158 µM (active) in [3], over 46 µM in test [6] and over 9.22 µM in test [7]. Besides, the values for the activity change, negative = inhibition in test [2] and in test [4] were -18.5% and 26.1%, respectively. Besides, the activity, negative = inhibition in test [5] is -2.19%. For the same compound, the Potency result in test [8] and in test [9] was “inactive” in each case.

`NC(=O)[C@@H]1CCCN1Cc1ccc2c(c1)OCO2`: the Potency in [1] is over 11.4 µM; in [3], 3.16 µM (active); in test [6], over 46 µM; in test [7], over 9.22 µM. Besides, the activity change, negative = inhibition in test [2] was -6.11%; in [4], 7.42%. The activity, negative = inhibition in test [5] is 6.27%. Further, the Potency entry in [8] and in [9] was “inactive” in each case.

On to `Nc1cc(S(=O)(=O)O)cc2ccc(S(=O)(=O)O)cc12`, for which the Potency in test [1] is over 11.4 µM; in [6], over 46 µM; in [7], over 9.22 µM. Also, the values for the activity change, negative = inhibition in [2], in test [3] and in test [4] were 1.79%, -18.1% [at 2.29 µM] and 2.43%, respectively. Further, in test [5], the activity, negative = inhibition is -1.78%. Also, the Potency result in [8] and in [9] was “inactive” each time.

As to `Oc1cccnc1CN1CCCCC1`, the Potency in test [1] is over 11.4 µM; in [6], over 46 µM; in [7], over 9.22 µM. For the same compound, the activity change, negative = inhibition in test [2] was -3.72%; in [4], 11.7%. Also, the Potency entry in test [3], in test [8] and in test [9] was “inactive” throughout. In test [5], the activity, negative = inhibition was 16.8%.

In the case of `CC(C)(C)c1ccc(OC(=O)Nc2ccc(O)c(C(=O)O)c2)cc1`, the Potency in [1] is over 11.4 µM; in test [6] it was over 46 µM; in test [7], over 9.22 µM. The activity change, negative = inhibition in test [2] is -0.0209%; in [3], 6.5% [at 2.29 µM]; in test [4], 6.49%. Besides, the activity, negative = inhibition in test [5] was 0.0223%. Moreover, the Potency result in test [8] and in test [9] was “inactive” each time.

On to `O=C(O)CCC(=O)c1ccc2sc3ccccc3c2c1`, for which the Potency in test [1] was over 11.4 µM; in test [3], 3.98 µM (active); in test [6], over 46 µM; in test [7] it was over 9.22 µM. Besides, the activity change, negative = inhibition was 3.02% in test [2] and 7.45% in [4]. In addition, in test [5], the activity, negative = inhibition is -12.2%. The Potency entry in test [8] and in test [9] was “inactive” in each case.

In the case of `NCC(=O)Nc1ccccc1`, the Potency is over 11.4 µM in test [1], 2.51 µM (active) in test [3], over 46 µM in test [6] and over 9.22 µM in [7]. The figures for the activity change, negative = inhibition in test [2] and in test [4] were 4.23% and 1.46%, respectively. In addition, the activity, negative = inhibition in [5] is 4.18%. Besides, the Potency entry in test [8] and in test [9] was “inactive” each time.

As to `C[N+](C)(C)CCCSc1nc2ccccc2[nH]1`, the figures for the Potency in test [1], in test [6] and in test [7] were over 11.4 µM, over 46 µM and over 9.22 µM, respectively. Also, the activity change, negative = inhibition in [2] is -2.62%; in test [4], -15.2%. Also, the Potency entry in [3], in test [8] and in [9] was “inactive” in each case. Besides, the activity, negative = inhibition in [5] was -0.948%.

In the case of `COc1ccc([C@H](O)c2ccccn2)cc1`, the Potency was over 11.4 µM in test [1], over 46 µM in test [6] and over 9.22 µM in test [7]. The values for the activity change, negative = inhibition in test [2] and in test [4] were -0.268% and 2.24%, respectively. Also, the Potency entry in [3], in test [8] and in test [9] was “inactive” in each case. Further, the activity, negative = inhibition in [5] was 9.75%.

As for `O=C(O)C[C@H](Cc1ccccc1)C(=O)O`, the Potency is over 11.4 µM in test [1], over 46 µM in [6] and over 9.22 µM in test [7]. The activity change, negative = inhibition is 11% in [2] and 2.62% in test [4]. Besides, the Potency result in [3], in [8] and in test [9] was “inactive” throughout. The activity, negative = inhibition in test [5] was -5.23%.

For the compound `O=C(O)[C@@H]1CCN(Cc2oc(CO)cc(=O)c2O)C1`, the Potency in test [1] was over 11.4 µM; in test [3], 10 µM (active); in [6], over 46 µM; in test [7], over 9.22 µM. Further, the activity change, negative = inhibition in test [2] is 6.76%; in [4], -8.96%. Also, the activity, negative = inhibition in [5] was 16.1%. Also, the Potency entry in test [8] and in [9] was “inactive” throughout.

As to `Nc1c(OCC(=O)O)ccc2cc(S(=O)(=O)O)ccc12`, the Potency in test [1] is over 11.4 µM; in test [6] it was over 46 µM; in test [7], over 9.22 µM. Further, the figures for the activity change, negative = inhibition in [2] and in [4] were 3.51% and -3.75%, respectively. Moreover, the Potency entry in [3], in test [8] and in test [9] was “inactive” in each case. For the same compound, the activity, negative = inhibition in test [5] is -10.7%.

As for `CCOC(=O)[C@@H](O)Cc1cnc2ccccc2n1`, the Potency in test [1] was over 11.4 µM; in test [3], 3.16 µM (active); in test [6], over 46 µM; in test [7], over 9.22 µM. Moreover, the activity change, negative = inhibition in test [2] is 5.54%; in test [4], -6.57%. In addition, the activity, negative = inhibition in [5] is -5.21%. In addition, the Potency entry in test [8] and in [9] was “inactive” throughout.

On to `N[C@@H](CSC(=O)c1ccccc1)C(=O)O`, for which the Potency in test [1] was over 11.4 µM; in [6], over 46 µM; in test [7], over 9.22 µM. The results for the activity change, negative = inhibition in [2] and in [4] were -5.26% and 3.72%, respectively. The Potency entry in test [3], in test [8] and in test [9] was “inactive” each time. In addition, in [5], the activity, negative = inhibition is 4.69%.
